In PubChem BioAssay:

Each compound was assayed against Fibroblast growth factor 10 (Homo sapiens) (UniProt O15520) (assay: FGF10 binders on small-molecule microarrays, primary screen, biochemical, small-molecule microarray, 635 nm fluorescence (AID 1102)). Settings: FGF10 binding, fluorescence 635 nm, higher = more signal.
Fibroblast growth factor 10 (Homo sapiens), sequence (O15520 whole entry, looked up): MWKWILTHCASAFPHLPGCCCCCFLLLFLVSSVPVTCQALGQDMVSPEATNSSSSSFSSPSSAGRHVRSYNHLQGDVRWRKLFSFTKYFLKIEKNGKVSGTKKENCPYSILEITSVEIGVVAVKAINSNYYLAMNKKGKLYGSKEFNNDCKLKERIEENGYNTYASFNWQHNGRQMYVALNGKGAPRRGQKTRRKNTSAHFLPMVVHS
Compound `CC(C)(C)OC(=O)CC[C@]1(C(=O)N2CCCCC2)COC(c2ccc(OCCCO)cc2)=N1` has a composite z-score of 1.54.
`NC(=O)[C@H]1[C@@H]2C(=O)O[C@@H](c3ccccc3)[C@@H](c3ccccc3)N2[C@@H](c2ccc(O)cc2)[C@]12C(=O)Nc1ccc(C#CC3=CCCCC3)cc12` was tested, and the composite z-score was 0.0647.
Compound `CN1C(=O)[C@@]2(Cc3ccccc3)N=C(c3ccc(OCCCO)cc3)O[C@H]2c2ccccc21` has a composite z-score of 1.3.
For `Cc1nc2cc(Br)ccc2c(=O)n1Cc1cccc(O)c1`, the composite z-score was 0.89.
In the case of `Cc1ccc(N2C(=O)c3ccccc3[C@](C)(C(=O)NCc3ccccc3)[C@@H]2c2ccc(CO)cc2)nc1`, the composite z-score was 0.0497.
`CCCNC(=O)[C@@]1(Sc2ccc(C)cc2)CC(=O)N(C2CCCCC2)[C@@H]1c1ccc(CO)cc1I` showed a composite z-score of 0.382.
`COC(=O)[C@@]1(Cc2ccc(F)cc2)[C@H]2c3cc(C(=O)N(C)C)n(Cc4c(CO)[nH]cc(C)c4=O)c3C[C@H]2CN1C(=O)c1ccccc1` was tested, and the composite z-score was 0.663.
Work on `O=C1C2C=CC(C(O)c3ccco3)N(Nc3ccccc3)C2C(=O)N1c1ccccc1` (configuration not stated) yielded a composite z-score of -0.322.
Work on `C=C(COC)C(=O)CC[C@H](OC(C)=O)c1ccc(OCCO)cc1` yielded a composite z-score of 1.35.
`COCCOC(=O)N1C(=O)[C@@]2(c3cc(C#CC4=CCCCC4)ccc31)[C@H](c1ccc(O)cc1)N1[C@H](c3ccccc3)[C@H](c3ccccc3)OC(=O)[C@H]1[C@@H]2C(=O)NC[C@H](O)c1ccccc1` gave a composite z-score of 1.12.
In the case of `[N-]=[N+]=NC[C@H](Cc1ccccc1)NC(=O)c1ccccc1`, the composite z-score was -0.0183.
Compound `COC(=O)[C@@]1(Cc2ccc(OC)cc2)[C@H]2c3cc(C(=O)N4CCCC4)n(Cc4ccc(OC(F)(F)F)cc4)c3C[C@H]2CN1C(=O)c1ccccc1` has a composite z-score of 0.717.
Work on `CCC(CC)C(O)C1C=CC2C(=O)N(c3ccccc3)C(=O)C2N1Nc1ccc([N+](=O)[O-])cc1` (configuration not stated) yielded a composite z-score of 0.632.
For `COC(=O)C1N=C(c2ccc(OCCCO)cc2)N(c2ccccc2)O1` (configuration not stated), the composite z-score was 1.48.
For `Cc1ccccc1C(O)C1C=CC2C(=O)N(c3ccccc3)C(=O)C2N1Nc1ccc([N+](=O)[O-])cc1` (configuration not stated), the composite z-score was 0.597.
`COCC1=C2[C@@H](CCc3ccccc3)OB(O)C[C@@H]2[C@@H]2C(=O)N(C)C(=O)[C@@H]2C1` gave a composite z-score of 0.711.
Work on `O=C1O[C@H](c2ccccc2)[C@H](c2ccccc2)N2[C@H]1[C@@H](C(=O)N1CCCCCCC1)[C@]1(C(=O)Nc3ccc(C#CC4(O)CCCCCC4)cc31)[C@H]2c1ccccc1OCCO` yielded a composite z-score of 1.56.
`CCOC(=O)C1=CC[C@@H](c2ccccc2)N(S(=O)(=O)c2ccc(C)cc2)[C@H]1c1cccc(OC)c1` gave a composite z-score of 0.425.
In the case of `COc1cc(C(O)C2C=CC3C(=O)N(Cc4ccccc4)C(=O)C3N2n2cnnc2)cc(OC)c1OC` (configuration not stated), the composite z-score was 0.571.
`COc1ccc([Si](C)(C)[C@@H]2[C@@H](CCn3cc([C@H](O)c4ccccc4)nn3)O[C@]3(C(=O)N(c4ccccc4)c4ccccc43)[C@H]2C)cc1` gave a composite z-score of 0.23.
`COc1cc(NN2C(C(O)c3ccccc3)C=CC3C(=O)N(C)C(=O)C32)cc(OC)c1OC` (configuration not stated) showed a composite z-score of 0.422.
`NC(=O)N1C(=O)C2C(C1=O)C1C=C(CCCO)C2C(C2CC2)N1Cc1cccc(OC(F)(F)F)c1` (configuration not stated) gave a composite z-score of 0.075.
With `O=c1cccc(-c2ccc(F)cc2)o1` the composite z-score was 0.948.
Compound `CN(C)CCCCCCNC(=O)[C@@H]1C[C@@H]2C(=O)N[C@@H](CCCCN)C(=O)N2[C@@H]1c1ccc(O)cc1` has a composite z-score of 1.58.
In the case of `COCCOC(=O)N1C(=O)[C@@]2(c3cc(C#Cc4ccc(OC)cc4)ccc31)[C@H](C(=O)NC[C@H](O)c1ccccc1)[C@H]1C(=O)O[C@H](c3ccccc3)[C@H](c3ccccc3)N1[C@@H]2c1ccc(OCCO)cc1`, the composite z-score was 1.36.
`CC(C)C(=C=CC[C@@H](O)c1cccc(OCCO)c1)C[C@@H](O)c1ccccn1` showed a composite z-score of 0.285.
`C=C(CCCC)C(=O)CC[C@H](OC(C)=O)c1ccc(OCCO)cc1` gave a composite z-score of -0.509.
In the case of `C=C(CCCC)/C(=C/C[C@H](OC(C)=O)c1ccc(OCCO)cc1)c1cc(C(=O)OC)ccc1OC`, the composite z-score was 1.
Work on `COc1cc2c(cc1O)C(c1ccc(CN3CCCC3)cc1)N(C)CC2` (configuration not stated) yielded a composite z-score of 0.167.
`CC(C)[Si]1(C(C)C)OCc2cc(-c3ccc(-c4ccc(Cl)c(Cl)c4)o3)nc(CCc3ccccc3)c21` gave a composite z-score of 0.187.
Compound `[N-]=[N+]=Nc1ccccc1[C@@H]1OC(c2ccc(OCCCO)cc2)=N[C@]1(Cc1ccccc1)C(=O)NCc1ccccc1` has a composite z-score of 1.02.
`C=C(C)[C@@H]1CC=C(C(O)C2C=CC3C(=O)N(c4ccccc4)C(=O)C3N2Nc2ccc(C#N)cc2)CC1` (some centres not stated) was tested, and the composite z-score was 0.997.
